This excerpt belongs to a sample that is enriched for hits.
LmPK inh – inhibitors of Leishmania mexicana pyruvate kinase. Q27686. purified LmPK, Kinase-Glo ATP luminescence, 1 h. Potency, µM (titrated, usually from 57.5 µM), usual class: inhibitors. 290,000 tested, 0.37% active
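Purified LmPK (0.1 nM) with 0.5 mM PEP and 0.1 mM ADP in imidazole buffer pH 7.2 with MgCl2/KCl, 1 h at room temperature. ATP formed was read by luciferase luminescence and normalized to no-enzyme and uninhibited controls.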
Sm TGR block – S. mansoni TGR enzyme inhibition | 360,000 tested, 3% active | AID 485364 | Potency, µM (highest dose often 114 µM), usual class: inhibitors | purified TGR, DTNB reduction, TNB absorbance 405 nm | Q962Y6; further: nearly all actives have a fitted effect of over 60% in size
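TGR 20 nM + NADPH 100 uM (dispensed conc.), cpd preinc 15 min RT; start with NADPH (500 uM addition) then DTNB (15 mM addition). Kinetic TNB absorbance, 405 nm filter. Four-parameter Hill fit across titration.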
CHX counter – affects cycloheximide protein synthesis inhibition readout, counter-screen; cell reporter, cycloheximide protein synthesis inhibition counterscreen; max response, %; 300,000 tested, 12% active; in the data active means max response mostly above about 13%, no sharp cut-off; inactive means mostly below about 14%; further: read at 38.3 µM for the half of the compounds with a filed dose
Shiga toxin inh – Shiga toxin inhibition; AID 2315; inhibition, % at 38.7 µM; 290,000 tested, 9.2% active; Vero cells, Shiga toxin protein synthesis inhibition reporter; in the data active means inhibition mostly above about 28%, no sharp cut-off; inactive means mostly below about 43%
Tb PYK inh – inhibitors of Trypanosoma brucei pyruvate kinase; Q57TT1; TbPYK enzyme, Kinase-Glo Plus ATP luminescence, 45 min; Potency, µM (highest dose often 76.8 µM), actives largely listed as inhibitors; 410,000 tested, 0.12% active; further: nearly all actives have a fitted effect of over 50% in size
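Readout: single end-point luminescence (Kinase-Glo Plus, 10 min). Reaction conditions were TbPYK/substrate plus 130 uM ADP, 45 min at RT, pH 7.2 TEA buffer. No-enzyme wells served as controls, and data were normalized before concentration-response fitting.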
Giardia FBPA inh – Giardia lamblia aldolase inhibition | A8B2U2 | purified Giardia FBPA | Potency, µM (doses to about 59.6 µM), most hits filed as inhibitors | 290,000 tested, 0.71% active | AID 2451; further: nearly all actives have a fitted effect of over 55% in size
Target sequence (A8B2U2 whole entry, looked up): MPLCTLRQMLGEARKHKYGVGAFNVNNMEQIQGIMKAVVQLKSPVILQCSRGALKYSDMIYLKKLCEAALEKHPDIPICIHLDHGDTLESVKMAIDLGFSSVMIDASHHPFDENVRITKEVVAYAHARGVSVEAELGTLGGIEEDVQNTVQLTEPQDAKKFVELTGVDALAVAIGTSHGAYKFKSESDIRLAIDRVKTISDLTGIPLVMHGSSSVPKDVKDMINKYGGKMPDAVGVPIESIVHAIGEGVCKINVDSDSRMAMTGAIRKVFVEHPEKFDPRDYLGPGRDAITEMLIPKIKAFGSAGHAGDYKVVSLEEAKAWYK
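Giardia FBPA (40 nM reagent) was preincubated 10 min at RT with compound (up to 57.5 uM final), then substrate plus GAPDH/TPI/NAD/arsenate coupling system with diaphorase/resazurin was added; resorufin fluorescence (525/598 nm) was read after 20 min.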
Each line names hits and unclear results; the compound was inactive in the other large screens. Unless noted, the call rests on the fitted dose curve; in most records, active means well fitted curve in the direction sought with a large enough effect; inconclusive means small, poorly fitted or top-dose-only effect, or another doubt; inactive means no such curve, though single readings can be large; an effect the other way counts as inactive or inconclusive.

CCOC(=O)CNC(=O)c1cc(C)oc1C	Sm TGR block 35.5µM (no result: Tb PYK inh)
O=C(O)/C=C/C(O)c1ccc(Cl)cc1 (centres undefined)	Sm TGR block 25.1µM (no result: LmPK inh, CHX counter, Shiga toxin inh)
COC(=O)[C@@H]1CC[C@H](C)[C@@H](c2ccc(C)cc2)N1C(=O)c1ccc(/C=N\O[C@@H](C)CN2CCCc3nc(C)c(C)cc32)cc1	none (no result: LmPK inh, Sm TGR block, CHX counter, Shiga toxin inh, Tb PYK inh)
O=C(CN1CCCCC1)NC(=O)NC1CCCC1	CHX counter 23, Shiga toxin inh 56
CCN(CC)c1ccc(/C=N/NC(=O)c2c(Cl)cnn2C)c(O)c1	CHX counter 44, Shiga toxin inh 56
O=C(CN1CCCCCCC1)NC(=O)NC1CCCCC1	none
O=C(NC(c1ccc2c(c1)OCO2)c1ccccn1)C1CCN(CCOc2ccccc2)CC1 (centres undefined)	none (no result: LmPK inh, Sm TGR block, CHX counter, Shiga toxin inh, Giardia FBPA inh)
COc1ccc(-n2ncc3c(=O)n(CC(=O)N(C(C)C)C(C)C)cnc32)cc1	none
CCN(Cc1ccncc1)C(=O)c1cc(COc2ccc(OC)cc2Cl)on1	CHX counter 42.5, Shiga toxin inh 99.5 (no result: Giardia FBPA inh)
COC(=O)/C(=N/Nc1ccccc1C)N1CCCc2ccccc21	none
Cc1ccc(C)c(NC(=O)Cn2c(=O)nc(-c3ccccc3)c3ccccc32)c1	none (no result: LmPK inh, CHX counter, Shiga toxin inh, Giardia FBPA inh)
C=C(C(C)=O)C(O)c1ccc(Cl)cc1 (centres undefined)	none (no result: LmPK inh, Sm TGR block, CHX counter, Shiga toxin inh, Tb PYK inh)
Cc1cc(N/N=C/c2cccc(F)c2)nc(NCc2ccccc2)n1	CHX counter 20, Shiga toxin inh 65
C(=C\n1nnc2ccccc21)/c1ccc[nH]1	Sm TGR block 25µM (no result: LmPK inh, CHX counter, Shiga toxin inh, Giardia FBPA inh)
O=C(CSc1ncc2c(n1)-c1ccccc1N(Cc1ccc(F)cc1)S2(=O)=O)NCc1ccccc1	none (no result: LmPK inh, CHX counter, Shiga toxin inh, Giardia FBPA inh)
c1ccc(-n2nnc3ccccc32)cc1	none
CC(C)CCn1cnc2c(cnn2-c2ccc(F)cc2)c1=O	CHX counter 36.0, Shiga toxin inh 59.5
CC(=O)N/N=C(/C)c1ccc(NC(=O)c2csc(C)c2C)cc1	CHX counter 40.5, Shiga toxin inh 146.7 (no result: Giardia FBPA inh)
Cc1cccc(NC(=O)N2CCCc3ccccc32)c1C	CHX counter 36.0
Cc1ccc(N2CC(NC(=O)c3ccc(S(=O)(=O)N4CCCC4)cc3)CC2=O)cc1 (centres undefined)	none (no result: LmPK inh, CHX counter, Shiga toxin inh, Giardia FBPA inh)
Cc1cc(N/N=C/c2cccc(Cl)c2)nc(NCc2ccccc2)n1	CHX counter 23
CCOc1ccc(NC(=O)Nc2nnc(N3CCCCC3C)s2)cc1 (centres undefined)	none (no result: LmPK inh, CHX counter, Shiga toxin inh, Giardia FBPA inh)
Cc1oc(-c2ccc3c(c2)OCCO3)cc1C(=O)NC(Cc1ccccc1)C(=O)O (centres undefined)	Sm TGR block 35.5µM
Cc1ccc(NC(=O)Cc2ccc(NC(=O)N3CCCCc4ccccc43)cc2)cc1Cl	none (no result: LmPK inh, CHX counter, Shiga toxin inh, Giardia FBPA inh)
Cc1cc(C)cc(C(=O)N2CC(=O)Nc3ccc(C)cc3C2c2ccccc2)c1 (centres undefined)	none (no result: LmPK inh, CHX counter, Shiga toxin inh, Giardia FBPA inh)
Cc1nnc2c3cnn(-c4ccc(Cl)cc4)c3ncn12	CHX counter 26.7, Shiga toxin inh 77.3 (no result: Tb PYK inh)
COc1ccc(-c2nnc(SCCOc3ccccc3C)o2)cc1OC	none (no result: LmPK inh, CHX counter, Shiga toxin inh, Giardia FBPA inh)
O=C(NC1CCCCC1)N1CCc2ccccc21	CHX counter 27.9, Shiga toxin inh 46.9
CC(=O)Nc1ccc(/C(C)=N/NC(=O)c2ccncc2)cc1	none
Cc1c(C(=O)N(C)CCCCN2CCOCC2)oc2c(F)cccc12	CHX counter 15 (no result: Shiga toxin inh)
c1ccc(CCSc2nccn2-c2ccccc2)cc1	CHX counter 52, Shiga toxin inh 120
COc1cccc(-c2nnn(CC(=O)N3CCCCC3)n2)c1	CHX counter 21.3, Shiga toxin inh 41.2
CCC1C(=O)NCCN1C(=O)c1cccc(OC2CCN(S(=O)(=O)N(C)C)CC2)c1 (centres undefined)	CHX counter 38.4 (no result: Giardia FBPA inh)
Cc1ccc(CN2CCN(/N=C/c3ccc(O)c(O)c3)CC2)cc1	Sm TGR block 32µM, Tb PYK inh inconclusive
Cc1ccc(NC(=O)N2CCCc3ccccc32)cc1C	CHX counter 38.6, Shiga toxin inh 53.2
COc1cccc2cc(C(C)N(CCCN3CCOCC3)C(=S)Nc3ccc(C)c(C)c3)oc12 (centres undefined)	none
CCN(CC1CCCO1)C(=O)c1cc(COc2ccc(OC)cc2Cl)on1 (centres undefined)	CHX counter 15.7
C(=N\N1CCN(Cc2ccccc2)CC1)/c1cccs1	CHX counter 41, Shiga toxin inh 45
CCOC(=O)Cn1cnc2c(cnn2-c2ccccc2)c1=O	CHX counter 20.7
CC(C)C[C@H]1C(=O)N2CCC[C@H]2[C@]2(O)O[C@](NC(=O)[C@@H]3C=C4c5cccc6[nH]cc(c56)C[C@H]4N(C)C3)(C(C)C)C(=O)N12	Sm TGR block 5.62µM (no result: LmPK inh, CHX counter, Shiga toxin inh, Giardia FBPA inh)
CCOC(=O)Cn1cnc2c(cnn2-c2ccc(OC)cc2)c1=O	CHX counter 28.6, Shiga toxin inh 59.7
COc1ccc(-c2nc(C#N)c(NC(C)C)o2)cc1	CHX counter 41, Shiga toxin inh 74
Cc1onc(-c2ccncc2)c1C(=O)O	CHX counter 27, Shiga toxin inh 55
Cc1nc2c(c(C)c1CCC(=O)Nc1cccc(C(F)(F)F)c1)c(=O)n(C)c(=O)n2C	none (no result: LmPK inh, CHX counter, Shiga toxin inh, Giardia FBPA inh)
Cc1cc(Cl)c2oc(C(=O)N(C)Cc3ccon3)c(C)c2c1	CHX counter 48, Shiga toxin inh 95
O=C(NNCc1ccc(O)cc1)c1ccccc1Cl	CHX counter 45.5, Shiga toxin inh 38.8
CCOc1ccccc1C(=O)NCC(=O)OCC(=O)c1ccc2c(c1)OCCO2	none
CC(=O)NC(CC(C)C)C(=O)NC(Cc1ccccc1)C(N)=O (centres undefined)	CHX counter 8.8
Cc1ccccc1NC(=O)Cn1nc(-c2ccccc2)nc(Cc2ccccc2)c1=O	none (no result: LmPK inh, CHX counter, Shiga toxin inh, Giardia FBPA inh)
CSc1ccc(/C=N/N2CCN(Cc3ccccc3)CC2)cc1	CHX counter 30, Shiga toxin inh 49
COC(=O)C(C(=O)OC)C1O[C@@]23COCCC2(C)C3c2ccccc21 (some centres undefined)	none (no result: LmPK inh, Sm TGR block, CHX counter, Shiga toxin inh, Tb PYK inh)
CNc1oc(-c2ccc(Cl)cc2)nc1C#N	CHX counter 37, Shiga toxin inh 178
Cc1cc2c(s1)c1c(n2C)C(=O)N(Cc2ccccc2F)C1	none (no result: LmPK inh, CHX counter, Shiga toxin inh, Tb PYK inh, Giardia FBPA inh)
Cc1c(C(=O)N(C)CCn2ccnc2C)oc2c(F)cccc12	none
Oc1ccc(NC(=S)Nc2ccccc2)cc1	none
COc1ccccc1S(=O)(=O)CC(O)COc1ccccc1Cl (centres undefined)	none
COC(=O)CCC(NC(=O)c1cc(-c2ccc3c(c2)OCCO3)oc1C)C(=O)OC (centres undefined)	Sm TGR block inconclusive
CN(C)S(=O)(=O)N1CCC(Oc2cccc(C(=O)NC3CCOC3)c2)CC1 (centres undefined)	CHX counter 14.6 (no result: Giardia FBPA inh)
COC(=O)Cn1cnc2c(cnn2-c2ccccc2)c1=O	CHX counter 15.7
COc1ccc(C(=O)N2CCC[C@@]3(CCN(c4ncccn4)C3)C2)cc1	none (no result: LmPK inh, Sm TGR block, CHX counter, Shiga toxin inh)
COc1ccc(N2CCN(C(=O)c3cc(-c4ccc(C)c(F)c4)on3)CC2)cc1	none (no result: LmPK inh, CHX counter, Shiga toxin inh, Giardia FBPA inh)
O=C(CNC(=O)c1ccc(Cl)cc1)OCC(=O)c1ccc2c(c1)OCCO2	CHX counter 44.9

High-throughput results as filed in PubChem.
